This is a sample that favours compounds with a hit; in the whole collection about 4.1% have one here.
hgDAF12 agonist: agonists of H. glycines DAF-12 nuclear receptor. HEK293 GAL4-hgDAF12 UAS-luciferase reporter, agonist luminescence; normalized to butyrate control. activation, % at 6.8 µM. 370,000 tested, 1.8% active;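 active means activation above a cutoff set at the mean of all screened compounds plus 3 SD, cut at about 10% in these data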
ssDAF12 agonist: activators of S. stercoralis DAF-12 nuclear receptor | HEK293 ssDAF-12/GRIP1 lit1-tk-luc reporter, luminescence; % of 3 µM dafachronic acid response | activation, % at 6.8 µM | 370,000 tested, 1% active | AID 652126;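 active means activation above the mean over all tested compounds plus 3 SD, cut at about 0.9% in these data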
DAX1 inh-1: DAX1 (NR0B1) inhibition, primary screen. HEK293T StAR-luciferase reporter, SF-1/DAX-1 repression relief. inhibition, % at 6.8 µM. 370,000 tested, 1.1% active. AID 652010;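 active means inhibition above the mean over all tested compounds plus 3 SD, cut at about 3.6% in these data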;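 further: higher inhibition means more luminescence from relief of DAX-1 repression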
hcDAF12 agonist: H. contortus DAF-12 activation, primary screen | activation, % at 6.8 µM | HEK293 hcDAF-12 lit1-tk-luc reporter, luminescence; 0% DMSO, 100% Δ7-dafachronic acid | AID 652067 | 370,000 tested, 1.4% active;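 active means activation above the mean of all tested compounds plus 3 SD, cut at about 5.5% in these data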
DAX1 inh-2: inhibitors of human orphan nuclear receptor DAX1 (NR0B1). P51843. HEK293 Gal4-DAX1 luciferase reporter, luminescence. inhibition, % at 6.75 µM. 340,000 tested, 0.99% active. AID 504766;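 active means inhibition above the mean over all tested compounds plus 3 SD, cut at about 4.2% in these data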;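 further: inhibition shows as a rise in luminescence from relieved DAX1 repression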
Target sequence (P51843 207-470 limits assumed): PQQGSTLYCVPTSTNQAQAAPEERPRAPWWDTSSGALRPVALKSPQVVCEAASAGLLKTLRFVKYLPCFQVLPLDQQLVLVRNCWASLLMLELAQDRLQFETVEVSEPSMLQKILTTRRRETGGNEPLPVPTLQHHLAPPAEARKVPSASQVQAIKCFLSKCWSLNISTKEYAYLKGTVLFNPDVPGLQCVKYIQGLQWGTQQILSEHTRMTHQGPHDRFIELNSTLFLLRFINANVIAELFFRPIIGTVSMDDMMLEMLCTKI
Hits are given with their value; – = inactive; · = no result given.

SMILES	hgDAF12 agonist	ssDAF12 agonist	DAX1 inh-1	hcDAF12 agonist	DAX1 inh-2
Cc1ccc2oc(=O)c3cc(C(=O)NCCN4CCc5ccccc5C4)sc3c2c1	–	–	–	–	–
CC1Cc2ccccc2N1C(=O)c1cc2cccnc2n(C)c1=O (centres undefined)	–	–	–	5.6	–
Cc1ccc(C2CCC3(CCC(=O)N3CCOC(=O)Nc3ccc(Br)cc3)CC2)cc1 (centres undefined)	–	–	–	–	·
CC1(C(=O)N/N=C/c2ccccc2)CC1(Br)Br (centres undefined)	–	–	–	–	–
Cc1ccccc1OCc1nnc2n1CC(C)S2 (centres undefined)	–	–	–	–	4.6
C=CCNC(=O)C12CCC(C)(C(=O)[C@H]1Br)C2(C)C (some centres undefined)	–	–	–	–	6.9
Cc1ccc(S(=O)(=O)N[C@H](C(=O)N2CCC(C(=O)N[C@@H](CC(=O)O)C(=O)O)CC2)C(C)C)cc1	–	–	–	–	8.8
COc1cccc(NC(=O)C2=COCCO2)c1	–	–	3.7	–	–
Cc1csc(NC(=O)c2ccc[nH]c2=O)n1	11	–	–	–	–
Cn1c(=O)oc2cc(S(=O)(=O)N3CCN(c4ccccc4)CC3)ccc21	–	2.6	–	–	–
Cc1ccc(S(=O)(=O)N[C@@H](CC(C)C)C(=O)N2CCC(C(=O)N[C@@H](Cc3ccccc3)C(=O)O)CC2)cc1	–	–	–	–	6.9
CC(COc1cc(F)cc(C#N)c1)CN1CCC(C(O)(c2ccccc2)c2ccccc2)CC1 (centres undefined)	–	–	–	–	·
Cc1c(/C=N/NC(=O)c2cccnc2)c2ccccc2n1Cc1ccccc1	–	–	–	–	·
O=C(CN1CCOc2ccccc21)NCc1ccccc1	–	–	–	5.8	–
O=C(CSc1nc2ccccc2n1Cc1ccccc1Cl)N/N=C\c1cccc(Oc2ccccc2)c1	–	–	–	–	·
CC(C)C(=O)Nc1cccc(NC(=O)c2cccc([N+](=O)[O-])c2)c1	–	–	–	–	5.5
CSCCC(NS(=O)(=O)c1ccc2c(c1)oc(=O)n2C)C(=O)NC1CCC(C)CC1 (centres undefined)	–	–	3.7	–	–
CN(C)c1ccc(/C=N/NC(=S)NCc2ccco2)cc1	–	–	–	–	–
O=C(CCc1ccccc1)N[C@H]1[C@H](OC(=O)c2cccnc2)CCC[C@@]12C(=O)N(Cc1ccccc1)c1ccccc12	–	–	–	–	·
O=C1C(Cl)=C(Nc2ccccc2O)C(=O)N1c1ccccc1	–	–	–	–	–
COc1cccc(NC(=O)Cc2ccccc2)c1	–	–	–	–	–
CC(=O)c1ccc(-c2ccc(C(=O)N3CCCc4ccccc43)o2)cc1	–	1.8	–	–	–
Cc1cc(C2=NNC(=NC3CC3)SC2)c(C)n1Cc1ccco1	–	–	–	–	–
CCOC(=O)c1c(NC(=O)CN2CCN(c3ccc(Cl)cc3)CC2)sc(C)c1C	–	–	–	–	–
O=C(c1cc2c(c(-c3cccc(-c4ccc(F)cc4)c3)n1)[C@H](CCO)N(C(=O)c1ccc3c(c1)OCO3)C2)N1CCOCC1	–	–	–	–	·
SMILES	hgDAF12 agonist	ssDAF12 agonist	DAX1 inh-1	hcDAF12 agonist	DAX1 inh-2
CC(C)OC(=O)NCN1C(=O)C2C3C=CC(C3)C2C1=O (centres undefined)	11	–	–	–	–
CCCNC(=O)Cn1c2ccccc2c2nc(=O)cc(C)n21	–	–	–	–	–
N#Cc1ccccc1NC(=S)NC(=O)C1CCC1	–	–	–	–	4.3
CCOC(=O)/C(C#N)=C/Nc1ccccc1OC	13	–	–	–	–
COc1ccc(NC(=O)Nc2ccc3[nH]ccc3c2)cc1	–	–	–	–	·
C[C@@H]1COc2cc(Br)ccc2S(=O)(=O)N1Cc1cn(Cc2ccc(Br)cc2)nn1	–	–	–	–	·
CC1CC2CCCC(O)=C2C(=O)O1 (centres undefined)	–	–	–	–	4.3
C=CCN1C(=O)[C@H](CC(=O)N2CCSCC2)[C@@]2(C(=O)OCC)CCCC=C12	–	–	–	–	·
C#CCNC(=O)C[C@H]1C(=O)N(CCCOC)C2=CCCCC[C@]21C(=O)OC	–	–	–	–	·
CCOC(=O)Cc1nc(N2CCN(CCO)CC2)c2c(C)c(C(=O)OCC)sc2n1	–	–	–	–	·
c1ccc(Cn2nc(-c3ccccc3)nc2-c2ccccc2)cc1	–	–	–	–	–
COCCSc1ncccc1-c1nc2ccccc2[nH]1	–	–	–	–	·
C=CCSc1nc2ccccc2c2nc(-c3ccccc3)nn12	–	–	–	–	4.7
Cc1nc2ccc(S(=O)(=O)NCC(=O)N(C)Cc3ccc(F)cc3)cc2s1	–	–	–	–	·
Cc1ccc2[nH]c(O)c(N=Nc3ccccc3C)c2c1	–	–	–	–	–
COc1ccc(NC(=O)c2cc(C(C)C)on2)cc1OC	–	–	–	–	5.0
CCOC(=O)/C(C#N)=C\c1cn(C)c2ccccc12	–	–	–	–	–
Cc1cccn2c(=O)c3cc(C(=O)NCCc4ccccc4)sc3nc12	–	1.0	–	–	–
O=C(CC1CCCC1)N[C@@H](Cc1cccnc1)C(=O)N1CCC[C@H]1C(=O)NCCc1ccccc1Cl	–	–	–	–	·
Cc1ccc(NC(=O)Cc2ccc(OC(F)F)cc2)c(S(=O)(=O)N2CCOCC2)c1	–	–	–	–	·
CC(C)(C)c1ccc(OCC(=O)NCC(c2cccs2)N2CCOCC2)cc1 (centres undefined)	–	–	4.3	–	–
CN(C1CCCCC1)S(=O)(=O)c1ccc2c(c1)c(=O)c(C(=O)NCCCN1CCCC1)cn2C	–	–	–	–	4.9
O=C(c1cc(-c2cccc(O)c2)on1)N1CCCCCC1	–	–	–	–	–
CC1=C(C(=O)OC2CCCC2)C(c2coc3ccc(C)cc3c2=O)C2=C(CCCC2=O)N1 (centres undefined)	–	–	–	–	–
CCN(C(=O)[C@@H]1CC(=O)O[C@@H]1c1ccccc1)c1ccccc1	–	–	–	–	·
SMILES	hgDAF12 agonist	ssDAF12 agonist	DAX1 inh-1	hcDAF12 agonist	DAX1 inh-2
C=CCC1(CC=C)CCCN1C(=O)C1CCC(=O)N(CCc2ccc(OC)cc2)C1 (centres undefined)	13	–	–	–	–
CN1CCN(S(=O)(=O)c2cccc(C(=O)Nc3sc4c(c3-c3nc5ccccc5[nH]3)CCCC4)c2)CC1	–	–	–	6.1	–
C=CCC1(CC=C)CCCN1C(=O)C1CCC(=O)N(CCc2ccccc2)C1 (centres undefined)	–	–	–	–	–
COc1cccc(NC(=O)c2cccs2)c1	13	–	–	–	–
NS(=O)(=O)c1ccc(NC(=O)CN2C(=O)C3C4C=CC(C4)C3C2=O)cc1 (centres undefined)	–	–	–	–	5.5
O=C(O)Cn1c2ccccc2c2nc3ccccc3nc21	·	·	·	·	4.9

From PubChem BioAssay
